The results in this text go back to ChEMBL document CHEMBL3433997, “St. Jude Leishmania screening dataset” (2016).

Holding throughout (format): functional
Assay [1] has as its target Solute carrier family 2, facilitated glucose transporter member 1 (Homo sapiens) (UniProt P11166). The assay can be described thus: ST_JUDE_LEISH: Cytotoxicity at 2uM final concentration against transgenic Leishmania Mexicana promastigotes LmGLUT1 that are glucose transport deficient and complemented with the human glucose transporter GLUT1. Activity is measured by DNA content using SYBR green in vitro.

Assay [2] has as its target Hexose transporter 1 (Plasmodium falciparum) (UniProt O97467). The assay can be described thus: ST_JUDE_LEISH: Cytotoxicity at 2uM final concentration against transgenic Leishmania Mexicana promastigotes LmPfHT that are glucose transport deficient and complemented with the Plasmodium falciparum hexose transporter. Activity is measured by DNA content using SYBR green in vitro.

Assay [3] concerns the target Glucose transporter (Leishmania mexicana) (UniProt O61059). The assay can be described thus: ST_JUDE_LEISH: Cytotoxicity at 2uM final concentration against transgenic Leishmania Mexicana promastigotes LmGT2 that are glucose transport deficient and complemented with the L. Mexicana glucose transporter 2. Activity is measured by DNA content using SYBR green in vitro.

SMILES strings stand for the structures.

Solute carrier family 2, facilitated glucose transporter member 1 (Homo sapiens), sequence (P11166 whole entry): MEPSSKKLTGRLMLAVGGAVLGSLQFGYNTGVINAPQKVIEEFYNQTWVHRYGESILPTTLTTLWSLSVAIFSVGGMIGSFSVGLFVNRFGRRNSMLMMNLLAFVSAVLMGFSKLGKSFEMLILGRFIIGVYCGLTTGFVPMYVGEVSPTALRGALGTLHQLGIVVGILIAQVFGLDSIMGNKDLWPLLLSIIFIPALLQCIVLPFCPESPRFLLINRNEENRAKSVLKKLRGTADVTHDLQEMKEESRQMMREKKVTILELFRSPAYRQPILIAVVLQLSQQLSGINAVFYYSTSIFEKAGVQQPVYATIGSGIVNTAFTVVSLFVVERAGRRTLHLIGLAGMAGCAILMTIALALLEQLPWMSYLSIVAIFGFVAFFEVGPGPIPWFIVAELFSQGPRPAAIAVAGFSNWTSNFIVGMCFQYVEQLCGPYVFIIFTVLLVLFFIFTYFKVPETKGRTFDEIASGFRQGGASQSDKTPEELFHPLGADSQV

Usually inhibition stands for the change of the read-out against control, counted positive when it falls. Take `N#Cc1cccc(CNC(=O)c2cccc(Nc3ccnc4ccc(F)cc34)c2)c1`: the values for the inhibition in assay [1], in assay [2] and in assay [3] were -0.1%, 1.25% and 0.82%, respectively.
For `Oc1ccc(CCNc2nc(NCCCOc3ccccc3-c3ccc(F)cc3)nc(N3CCNCC3)n2)cc1` the same measures were 13.3%, 14.8% and 9.28%.
On the same counts, the results for `c1cnc2ccc(NCc3ccc(-c4ccc(CNC5CCCC5)cc4)cc3)cc2c1` are 0.93%, 0.1% and -6.73%.
In the case of `O=C1C(C2CCC(c3ccc(Cl)cc3)CC2)=C2OCC3COC2(O3)c2ccccc21` (centres undefined), the values for the inhibition in assay [1], in assay [2] and in assay [3] were 1.13%, 0.99% and -0.99%, respectively.
For `CC(Nc1cc(-c2ccccn2)nc(-c2ccccn2)n1)c1ccccc1` (centres undefined) the same measures were 23.4%, 12.8% and 17.5%.
Take `CC(=O)Nc1cccc(C(=O)Nc2cccc(-c3ccc(-c4nc5cc(F)ccc5[nH]4)cc3)c2)c1`: the results for the inhibition in assay [1], in assay [2] and in assay [3] were 2.1%, 2.11% and 1.46%, respectively.
For `OCC1CCN(Cc2cccc(-c3ccc(-c4nc5cc(C(F)(F)F)ccc5[nH]4)s3)c2)CC1` the same measures were 4.2%, 4.88% and 3.14%.
Regarding `N#Cc1cncc(-c2nc3c(N4CCN(c5cnccn5)CC4)cccc3n2CCNCc2ccccc2)c1`, the inhibition in assay [1] is 2.77%; in assay [2], 1.47%; in assay [3], -3.33%.
For `OC(CNCc1ccccc1OCc1ccccc1)c1cccc(Cl)c1` (centres undefined) the same measures were 5.6%, 4.24% and 5.2%.
As to `O=C(Nc1ccc(OC2CCN(CC3CC3)CC2)c(Cl)c1)c1ccc2ncccc2c1`, the inhibition in assay [1] came to 8.41%; in assay [2], 9.49%; in assay [3], 7.58%.
As to `CCCCCCN(CCCCCC)CC(O)c1cc(-c2ccc(Cl)cc2)nc2c(C)cc(C)cc12` (centres undefined), the inhibition in assay [1] is 8.61%; in assay [2] it was 6.85%; in assay [3], 8.75%.
On the same counts, the results for `O=C(CSc1nc2ccccc2c(=O)n1CC1CCCO1)Nc1cc(C(F)(F)F)ccc1Cl` (centres undefined) are 9.97%, 9.45% and 6.14%.
As for `O=C(/C=C/c1ccc(Cl)c(Cl)c1)NCCCCCN1CCC(NC(=O)NC2CCCC2)CC1`, the inhibition in assay [1] was determined as 1.11%; in assay [2] it was 1.93%; in assay [3], 0.26%.
Turning to `CCc1ccc(CN2CCC(NC(=O)c3ccc(-c4ccc(N(C)C)cc4)s3)CC2)cc1`, the inhibition in assay [1] is 2.04%; in assay [2] it was 1.82%; in assay [3] it was 6.05%.
With `N#Cc1ccc2c(c1)CCN(CCC1CCC(NC(=O)/C=C/c3c[nH]c4ccc(F)cc34)CC1)CC2` (centres undefined), the inhibition in assay [1] was found to be 0.97%; in assay [2], 3.57%; in assay [3], 2.6%.
`Oc1ccc(-c2nc(-c3ccc4oc5ccc(-c6[nH]c(-c7ccc(O)cc7)nc6-c6ccccc6)cc5c4c3)c(-c3ccccc3)[nH]2)cc1`: the inhibition in assay [1] was -2.06%; in assay [2], -1.28%; in assay [3], -0.47%.
On the same counts, the results for `COc1ccc(Cl)cc1N1CCN(CCCNC(=O)c2ccc(-c3nc4cc5ccccc5cc4[nH]3)c(F)c2)CC1` are 1.51%, 3.41% and 1.26%.
For `Cc1cccc2nc(-c3cccc(-c4cccc(NC(=O)c5cnn6cccnc56)c4)c3)[nH]c12` the same measures were 5.09%, 4.22% and 1.19%.
With `CC=CC1CCNC(C(O)c2ccnc3ccc(OC)cc23)C1` (centres undefined), the inhibition in assay [1] came out at 2.16%; in assay [2] it was 2.5%; in assay [3] it was 2.9%.
On the same counts, the results for `O=S(=O)(NCCN1CCCC1)c1ccc(-c2cccc(CNCc3ccc(F)cc3)c2)s1` are 6.73%, 2.44% and -1.98%.
As for `COc1ccc2[nH]ccc(=NN=Cc3ccc(N(C)C)cc3)c2c1`, the results for the inhibition in assay [1], in assay [2] and in assay [3] were 2.69%, 3.94% and 0.57%, respectively.
For `N#Cc1ccc2[nH]cc(CN3CCC4(CC3)CN(CCNCc3ccccc3)C(=O)CO4)c2c1`, the inhibition in assay [1] is 2.13%; in assay [2] it was -0.73%; in assay [3], 5.02%.
On the same counts, the results for `Cc1ccc(C)c(NC(=O)NC2CCN(c3ccnc(Nc4ccc(F)cc4)n3)C2)c1` (centres undefined) are -2.45%, -0.78% and -1.79%.
Take `CC1(C)N=C(N)N=C(N)N1OCc1cccc2c1ccc1ccccc12`: the inhibition in assay [1] was 0.96%; in assay [2] it was 2.76%; in assay [3], 0.32%.
On the same counts, the results for `Cc1c(Cc2ccccc2)c(=O)oc2c(C)c3c(cc12)CN(CC(C)c1ccccc1)CO3` (centres undefined) are 4.3%, 4.73% and 5.8%.
For the compound `CCCCCCCN(Cc1ccc(OC(C)(C)C(=O)OCC)cc1)C(=O)Nc1ccc(Cl)cc1OCC`, the inhibition amounted to 3.65% in assay [1], 0.95% in assay [2] and 3.11% in assay [3].
`Cc1cccc2nc(-c3ccc(-c4cccc(CN5CCN(CCN6CCOCC6)CC5)c4)s3)[nH]c12`: the inhibition in assay [1] is 0.45%; in assay [2], -1.04%; in assay [3], 0.64%.
Regarding `COc1cccc(CCNCCCCCCNCCc2ccc(Cl)cc2)c1`, the inhibition in assay [1] came out at 2.26%; in assay [2], 2.74%; in assay [3] it was 2.55%.
For `Oc1ccc2ccccc2c1CNCC1CCCCC1` the same measures were 0.28%, 3.31% and 2.73%.
On the same counts, the results for `Cc1cccc(OC(C)C(=O)Nc2cc(C(F)(F)F)ccc2N2CCOCC2)c1` (centres undefined) are 2.38%, 3.02% and 6.44%.
As to `O=C(/C=C/c1ccc(Cl)c(Cl)c1)NCC[C@@H]1C[C@H]1CCN1CCC(c2c[nH]c3ccccc23)CC1`, the figures for the inhibition in assay [1], in assay [2] and in assay [3] were 9.6%, 8.4% and 6.24%, respectively.
For `N#Cc1c(-c2ccccc2)cn2c1[nH]c(=O)c1ccccc12` the same measures were -1.7%, 2.37% and 1.89%.
For `Oc1ccc2c(c1NCC1CCCCC1)CCCC2` the same measures were 2.5%, 2.89% and 1.57%.
